“And” between values parts separate entries of the source, which are not always exact repeats. Equal values may be shown once. Inconclusive results are not listed. A structure can be active in one record and inactive in another. The source made the active and inactive calls. How the source made its calls, unless noted: active means hit-call score of the fitted dose curve at least 0.9, where 1 is the maximum; inactive means score below 0.9.

The AC50 is the midpoint of the concentration-response curve, whichever way the signal moves.

Read-out in experiment [1]: solute carrier (SLCO1B1), SLCO1B1 (gene 10599)
Description: LTEA_HepaRG_SLCO1B1: Life Technologies and Expression Analysis (LTEA) Assay for solute carrier (SLCO1B1) using HepaRG (AID 2283530). The note with it: mRNA level, 48 h; actives raise or lower the signal. The essentials:
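Differentiated human HepaRG cells, plated 48 h, switched to serum-free induction medium and exposed in duplicate for 48 h to 8 half-log concentrations (top 100 uM) in 0.5% DMSO. SLCO1B1 mRNA by TaqMan qRT-PCR, normalized to ACTB/GAPDH/POLR2A.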

Read-out in experiment [2]: sulfotransferase 2A1 (SULT2A1), SULT2A1 (gene 6822)
Description: LTEA_HepaRG_SULT2A1: Life Technologies and Expression Analysis (LTEA) Assay for sulfotransferase 2A1 (SULT2A1) using HepaRG (AID 2283531). The note with it: mRNA level, 48 h; actives raise or lower the signal. Summed up:
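Differentiated human HepaRG cells in serum-free induction medium were exposed for 48 h to eight half-log concentrations (top 100 uM, 0.5% DMSO). SULT2A1 mRNA was measured by qRT-PCR, normalized to ACTB, GAPDH and POLR2A, and fitted bidirectionally against DMSO.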

Read-out in experiment [3]: Transforming Growth Factor (TGFA), TGFA (gene 7039)
Description: LTEA_HepaRG_TGFA: Life Technologies and Expression Analysis (LTEA) Assay for Transforming Growth Factor (TGFA) using HepaRG (AID 2283532). The note with it: mRNA level, 48 h; actives raise or lower the signal. The essentials: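 Differentiated HepaRG cells exposed 48 hours in serum-free induction medium, 0.5% DMSO vehicle, 8-point half-log series from 100 uM, in duplicate. TGFA mRNA by TaqMan qRT-PCR, normalised to ACTB, GAPDH, POLR2A; bidirectional fit versus DMSO.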

Read-out in experiment [4]: Transforming Growth Factor (TGFB1), TGFB1 (gene 7040)
Description: LTEA_HepaRG_TGFB1: Life Technologies and Expression Analysis (LTEA) Assay for Transforming Growth Factor (TGFB1) Transporter using HepaRG (AID 2283533). The note with it: mRNA level, 48 h; actives raise or lower the signal. Summed up:
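Differentiated human HepaRG cells in serum-free induction medium were exposed in duplicate for 48 h to eight concentrations (top 100 uM, half-log steps, 0.5% DMSO). TGFB1 mRNA was quantified by qRT-PCR, normalized to ACTB, GAPDH, POLR2A, and fitted bidirectionally against DMSO.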

Read-out in another experiment: TIMP1, TIMP1 (gene 7076)
Description: LTEA_HepaRG_TIMP1: Life Technologies and Expression Analysis (LTEA) Assay for TIMP1 using HepaRG (AID 2283534).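 On outcome: TaqMan qRT-PCR signal normalized to ACTB GAPDH and POLR2A housekeeping genes.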 The following applies: mRNA level, 48 h; actives raise or lower the signal. Summed up:
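Differentiated human HepaRG cells in serum-free induction medium were exposed 48 h to chemicals (8 half-log concentrations, top 100 uM, 0.5% DMSO). TIMP1 mRNA was quantified by TaqMan qRT-PCR, normalized to ACTB/GAPDH/POLR2A; bidirectional fit versus DMSO.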

Read-out in experiment [5]: Tumor necrosis factor receptor 1 (TNFRSF1A), TNFRSF1A (gene 7132)
Description: LTEA_HepaRG_TNFRSF1A: Life Technologies and Expression Analysis (LTEA) Assay for Tumor necrosis factor receptor 1 (TNFRSF1A) using HepaRG (AID 2283535). The note with it: mRNA level, 48 h; actives raise or lower the signal. The essentials:
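Differentiated human HepaRG cells were exposed in duplicate for 48 h in serum-free induction medium to eight concentrations (top 100 uM, half-log steps, 0.5% DMSO). TNFRSF1A mRNA was quantified by qRT-PCR, normalized to ACTB, GAPDH and POLR2A, then fitted bidirectionally against DMSO.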

Read-out in experiment [6]: Thyroid Hormone Responsive (THRSP), THRSP (gene 7069)
Description: LTEA_HepaRG_THRSP: Life Technologies and Expression Analysis (LTEA) Assay for Thyroid Hormone Responsive (THRSP) using HepaRG (AID 2283536). The following applies: mRNA level, 48 h; actives raise or lower the signal. The essentials:
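Differentiated HepaRG cells treated 48 h in serum-free induction medium with 8 half-log concentrations up to 100 uM (0.5% DMSO), duplicates. THRSP mRNA by TaqMan qRT-PCR normalised to ACTB, GAPDH, POLR2A; bidirectional fit versus DMSO.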

Read-out in experiment [7]: Cellular tumor antigen p53 (Homo sapiens) (UniProt P04637)
Description: LTEA_HepaRG_TP53: Life Technologies and Expression Analysis (LTEA) Assay for Tumor Protein P53 (TP53) using HepaRG (AID 2283537). The following applies: mRNA level, 48 h; actives raise or lower the signal. Summed up: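 Read-out is TP53 transcript level by microfluidic qRT-PCR, normalised to three housekeeping genes and fitted bidirectionally against DMSO. Human HepaRG cells received compounds for 48 h, highest concentration 100 uM.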

Read-out in experiment [8]: X-box binding protein 1 (XBP1), XBP1 (gene 7494)
Description: LTEA_HepaRG_XBP1: Life Technologies and Expression Analysis (LTEA) Assay for X-box binding protein 1 (XBP1) using HepaRG (AID 2283540). The following applies: mRNA level, 48 h; actives raise or lower the signal. Summed up:
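Differentiated human HepaRG cells in serum-free induction medium were exposed in duplicate for 48 h to eight half-log concentrations up to 100 uM in 0.5% DMSO. XBP1 mRNA was quantified by qRT-PCR, normalised to ACTB, GAPDH and POLR2A, with bidirectional fitting against DMSO.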

Experiment [9] can be described thus: LTEA_HepaRG_LDH_cytotoxicity: Cytotoxicity Assessment in the Life Technologies and Expression Analysis (LTEA) Assay (AID 2283563; active means hit-call score of the fitted dose curve at least 0.9, where 1 is the maximum;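 on AC50: LDH activity released into spent culture medium as a marker of cell death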). Summed up: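 Differentiated human HepaRG cells, plated 48 h beforehand, were switched to serum-free induction medium and exposed for 48 h to eight half-log concentrations (top 100 uM) in 0.5% DMSO. LDH was measured in spent medium; activity was fitted relative to DMSO vehicle.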

Experiment [10] addresses Cellular tumor antigen p53 (Homo sapiens) (UniProt P04637). Description: TOX21_p53_BLA_p2_ratio: Tox21 HCT-116 p53 Agonism Beta-lactamase Assay, Ratio, Phase 2 (AID 2283592; active means hit-call score of the fitted dose curve at least 0.9, where 1 is the maximum). Summed up:
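HCT116 cells carrying a p53-responsive beta-lactamase reporter were plated, incubated 5 h at 37C, then dosed with compounds in DMSO (217-fold dilution) for 16 h. CCF4-AM substrate was added for 2 h at room temperature; the 460/530 nm emission ratio gave gain-of-signal activity relative to DMSO.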

The nature of experiment [11]: TOX21_p53_BLA_p3_viability: Viability Assessment in the Tox21 HCT-116 p53 Agonism Beta-lactamase Assay, Phase 3 (AID 2283593; active means hit-call score of the fitted dose curve at least 0.9, where 1 is the maximum;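 further: cells exposed to compound for 16 h before reading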). The essentials: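 HCT116 cells, 4000/well, dosed 5 h after plating by pin transfer (217-fold dilution from DMSO stock) and incubated 16 h at 37C, 5% CO2. Viability read as ATP luminescence with CellTiter-Glo after 30 min at room temperature.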

In experiment [12] the target is Cellular tumor antigen p53 (Homo sapiens) (UniProt P04637). Description: TOX21_p53_BLA_p3_ratio: Tox21 HCT-116 p53 Agonism Beta-lactamase Assay, Ratio, Phase 3 (AID 2283596; active means hit-call score of the fitted dose curve at least 0.9, where 1 is the maximum). The essentials: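 HCT116 p53-bla cells (4000/well) given compound in DMSO (217-fold dilution) after 5 h, incubated 16 h at 37C. CCF4-AM substrate 2 h at room temperature; 460/530 nm emission ratio, gain fitted against DMSO.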

A short description of experiment [13]: TOX21_p53_BLA_p4_viability: Viability Assessment in the Tox21 HCT-116 p53 Agonism Beta-lactamase Assay, Phase 4 (AID 2283597; active means hit-call score of the fitted dose curve at least 0.9, where 1 is the maximum;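 further: hits lower the luminescence signal meaning cytotoxicity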). Summed up:
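HCT116 p53-bla cells (4000/well) rested 5 h at 37C, then received compounds in DMSO (217-fold dilution) for 16 h at 37C, 5% CO2. CellTiter-Glo was added after the CCF4-AM read, and luminescence was read after 30 min at room temperature.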

For experiment [14], the target named is Cellular tumor antigen p53 (Homo sapiens) (UniProt P04637). Description: TOX21_p53_BLA_p5_ratio: Tox21 HCT-116 p53 Agonism Beta-lactamase Assay, Ratio, Phase 5 (AID 2283599; active means hit-call score of the fitted dose curve at least 0.9, where 1 is the maximum). The essentials: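 HCT-116 p53-bla cells (4000/well) plated 5 h, dosed with compound (217-fold DMSO dilution) for 16 h at 37 C; CCF4-AM substrate 2 h at room temperature. Activity is the 460/530 nm emission ratio (405 nm excitation), fitted in gain-of-signal direction versus DMSO.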

A short description of experiment [15]: TOX21_p53_BLA_p5_viability: Viability Assessment in the Tox21 HCT-116 p53 Agonism Beta-lactamase Assay, Phase 5 (AID 2283600; active means hit-call score of the fitted dose curve at least 0.9, where 1 is the maximum). Summed up:
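Cells were plated at 4000/well, rested 5 h at 37C, then given compounds in DMSO (217-fold dilution) for 16 h at 37C, 5% CO2. Following the CCF4-AM beta-lactamase read, CellTiter-Glo was added and luminescence was read after 30 min at room temperature.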

In experiment [16] the target is Cellular tumor antigen p53 (Homo sapiens) (UniProt P04637). Description: TOX21_p53_BLA_p4_ratio: Tox21 HCT-116 p53 Agonism Beta-lactamase Assay, Ratio, Phase 4 (AID 2283601; active means hit-call score of the fitted dose curve at least 0.9, where 1 is the maximum). The essentials: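 HCT-116 p53 beta-lactamase reporter cells (4000/well) preincubated 5 h, then compound (217-fold dilution of DMSO stock) for 16 h at 37C. CCF4-AM substrate added 2 h at room temperature; 460/530 nm emission ratio fitted upward versus DMSO.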

Experiment [17] in a line: ATG_XTT_Cytotoxicity: Cytotoxicity Assessment in the Attagene TRANS-FACTORIAL HepG2 Assay (AID 2283584; active means hit-call score of the fitted dose curve at least 0.9, where 1 is the maximum). Summed up: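 HepG2 human liver cells, transiently transfected with multiple GAL4-UAS reporter units, were dosed and read at 24 h by XTT as cell number. Loss of signal was fitted relative to DMSO negative control baseline.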
Read-out in experiment [18]: UDP glucuronosyltransferase (UGT1A1), UGT1A1 (gene 54658)
Description: LTEA_HepaRG_UGT1A1: Life Technologies and Expression Analysis (LTEA) Assay for UDP glucuronosyltransferase (UGT1A1) using HepaRG (AID 2283538). The following applies: mRNA level, 48 h; actives raise or lower the signal. Summed up:
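HepaRG cells, 0.5% DMSO vehicle, 48 h exposure in serum-free induction medium to 8-point half-log series topping at 100 uM, in duplicate. UGT1A1 mRNA by Fluidigm qRT-PCR, normalized to ACTB/GAPDH/POLR2A; bidirectional fit versus DMSO.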

Cellular tumor antigen p53 (Homo sapiens), sequence (P04637 whole entry, looked up): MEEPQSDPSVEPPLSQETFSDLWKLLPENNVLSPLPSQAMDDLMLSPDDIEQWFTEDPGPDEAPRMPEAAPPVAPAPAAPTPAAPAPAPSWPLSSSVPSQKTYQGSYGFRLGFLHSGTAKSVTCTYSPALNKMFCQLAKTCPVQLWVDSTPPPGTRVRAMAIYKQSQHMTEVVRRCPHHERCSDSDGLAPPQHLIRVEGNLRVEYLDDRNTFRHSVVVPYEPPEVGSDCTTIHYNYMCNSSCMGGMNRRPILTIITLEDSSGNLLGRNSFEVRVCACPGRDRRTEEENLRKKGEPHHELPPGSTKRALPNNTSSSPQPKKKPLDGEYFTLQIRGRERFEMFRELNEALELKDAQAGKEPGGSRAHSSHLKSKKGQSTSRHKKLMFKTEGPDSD

Take `CC[C@H](C)[C@H]1O[C@]2(C=C[C@@H]1C)C[C@@H]1C[C@@H](C/C=C(\C)[C@@H](O[C@H]3C[C@H](OC)[C@@H](O[C@H]4C[C@H](OC)[C@@H](O)[C@H](C)O4)[C@H](C)O3)[C@@H](C)/C=C/C=C3\CO[C@@H]4[C@H](O)C(C)=C[C@@H](C(=O)O1)[C@]34O)O2` (tested in a mixture with another compound): the AC50 was 15.2 µM (active) in experiment [1]; 8.58 µM (active) in experiment [2]; 13.9 µM (active) in [3]; 55.3 µM (active) in experiment [4]; 11.7 µM (active) with TIMP1, TIMP1 (gene 7076); 51.4 µM (active) in experiment [5]. Besides, the AC50 in experiment [7] is 6.99 µM (active); in experiment [9], 22.1 µM (active); in experiment [10], 17.6 µM (active); in experiment [11], 15.9 µM (active); in experiment [12] it was 28.7 µM (active); in [13] it was 6.67 µM (active) and 35.5 µM (active). The half-maximal activity concentration (AC50) in experiment [14] was 31.4 µM (active); in experiment [15], 7.91 µM (active) and 42.1 µM (active). Further, the molecule was classed as inactive in experiment [6], in experiment [8], in experiment [10], in [11], in experiment [14] and in experiment [16].

`COC(=O)c1ccccc1S(=O)(=O)NC(=O)Nc1nc(C)nc(OC)n1`: the result in [17], in experiment [10], in experiment [11] and in [16] was inactive.

For the molecule `CCS(=O)(=O)c1cccnc1S(=O)(=O)NC(=O)Nc1nc(OC)cc(OC)n1`, the result in [17] was inactive.

With `CNC(=O)CSP(=S)(OC)OC`, the outcome in experiment [1] was “inactive”; in experiment [2], “inactive”; in [3] it was “inactive”; in experiment [4], “inactive”; in the experiment with TIMP1, TIMP1 (gene 7076), “inactive”; in [5] it was “inactive”. Besides, the outcome in experiment [6], in experiment [18], in experiment [8] and in experiment [9] was inactive.

`N#CN`: the outcome was “inactive” in [1]; “inactive” in experiment [2]; “inactive” in [3]; “inactive” in experiment [4]; “inactive” with TIMP1, TIMP1 (gene 7076); “inactive” in experiment [5]. For the same molecule, the molecule was called inactive in experiment [6], in experiment [18], in experiment [8] and in experiment [9].

On to `COP(=O)(OC)OC=C(Cl)Cl`, for which the outcome in experiment [1] was “inactive”; in experiment [2] it was “inactive”; in experiment [3] it was “inactive”; in experiment [4], “inactive”; in the experiment with TIMP1, TIMP1 (gene 7076), “inactive”; in experiment [5] it was “inactive”. For the same molecule, the outcome in experiment [6], in experiment [18], in experiment [8] and in experiment [9] was inactive.

Values taken from PubChem BioAssay (EPA / NIEHS).
